According to the supplement of paper PMC11417369:
± gives the standard deviation of the averaged measurements. Whole data set: some 25,000 sequences, median “ln(normalized median fluorescence intensity)” near 10, cut for the highest 2% near 12. The full list was thinned out, with the highest values kept by preference.

Test system: PfAP2-G AP2 domain (GST-tagged)
Assay: gcPBM binding intensity (ln(normalized median fluorescence intensity)); higher = stronger DNA binding
Outline: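 After 1 h on an Agilent 4 × 180k array of primer-extended double-stranded 36-bp intergenic genomic probes and negative controls, bound GST-tagged P. falciparum DNA-binding domains were detected with Alexa488 anti-GST antibody and scanned at 488 nm. The domains had been expressed in E. coli, and binding took place in 1× PBS with 1% milk, 0.2 mg/ml BSA, 0.5% salmon testes DNA and 0.03% Triton X-100. Binding intensity is the highest Masliner-normalised natural-log median intensity across replicate spots of either probe orientation.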

| Sequence | gcPBM binding intensity (ln) |
| --- | --- |
| AAAAAAAAAAAAAAAAGTACATATATATATAATTAT [XGTACX_site7836] | 11.7 ± 0.89 |
| TTATTAAAAATGTATTGTACAAATTTATTAGTAAAT [XGTACX_site4799] | 11 ± 0.52 |
| CACCCACACCAACACACACACATATATAATATATAT [CACACA_site595] | 10.3 ± 0.33 |
| AATAAAAAACTACAATATACAAAATTATTAAATCAA [GTGCAC_negctrl_site703] | 9.56 ± 0.35 |
| ACAAGTTAAAATATTACACACATATAAATATATATA [CACACA_site3132] | 9.84 ± 0.099 |
| ATATTATTTTAAAGTACACACATATATTAAGATATA [CACACA_site5306] | 11.4 ± 1 |
| TATATAAAGCATTGTAGTACTACCAATATTTTTTTT [XGTACX_site3523] | 11.6 ± 1 |
| CTTAAATTGAAATGTTGTACAAAGTAAAAACAATGA [XGTACX_site2123] | 11.2 ± 0.86 |
| CGCCCACAGATATATACACACATATATAAATAAATA [CACACA_site6877] | 10.1 ± 0.3 |
| AAAGTATAAATAAATACACACATATTTATTTATATA [CACACA_site7375] | 9.96 ± 0.2 |
| TACGTATTTTAATATTTACACACTTATTTTTTATAT [CACACA_site7924] | 10.2 ± 0.13 |
| CCTTATACGATATTATGTACGCATATGTGCATTTTT [XGTACX_site1570] | 11.5 ± 1 |
| TGAAAATAGTTAATTTGTACACAAAAATTAAGAAAA [XGTACX_site5794] | 11.2 ± 0.8 |
| GCACCAAAAAAAAGACGTACAGTTATATTAAAATAG [XGTACX_site8926] | 11.7 ± 1 |
| AAAAATAAATATATATGTACACATATGTATACAATA [XGTACX_site4692] | 11.6 ± 0.97 |
| AGTAATAAATTTTATACATGCATAAAAAAAAAAAAA [TGCATGCA_site661] | 9.72 ± 0.27 |
| TTTTTTATTTTTTGTTATATTTATAATAATTTATGA [XGTACX_negctrl_site260] | 9.58 ± 0.071 |
| TAAAATAAAAAAGTAGTACACACTTCACGATATTTT [CACACA_site3896] | 11.6 ± 0.91 |
| ATAGGCAAAAAGTGTACACATTCATTTATATAAATA [CACACA_site4480] | 11.7 ± 0.79 |
| ATACATATAATATATGCATGTACCAATCAAATATAT [TGCATGCA_site192] | 10.5 ± 0.29 |
| AGAAATTAATCGAAGTGTACATATAAACATACATAT [XGTACX_site5518] | 11.3 ± 0.69 |
| TATTTACATTTTAGTAGTACATATATGTATATATAT [XGTACX_site6839] | 11.3 ± 0.79 |
| CCAATAATATATAGAAGTACAGAAAAAAAAAAAAAA [XGTACX_site2049] | 11.5 ± 1.1 |

| Sequence | gcPBM binding intensity (ln) |
| --- | --- |
| CATACATATACTTTGTGTACATATATATATTATATA [XGTACX_site97] | 11.4 ± 0.78 |
| TCATATTCCAAAAAAAAAAAAAAAAAAAAAAAAATA [CACACA_negctrl_site1293] | 9.66 ± 0.3 |
| TATTTATACATACGTACACACAAATATTAAAATATA [CACACA_site7004] | 11.5 ± 0.96 |
| TATGTTTTTGAATGAGTGCATTAAAATAAAACATTT | 10.2 ± 0.27 |
| ATAAATGAAAAAAAGCGTACATATAAAAAAATATAT [XGTACX_site5063] | 11.6 ± 1 |
| TAATGGTGTTCATGTGGTACACTTTATAAATTGGCA [XGTACX_site729] | 11.7 ± 1.1 |
| TTTTTTTTTTTTTTTTTTTGTCTTATATATTACGGA [CACACA_negctrl_site322] | 9.64 ± 0.67 |
| TTTAAAAATTAATTCTGTACACATTTTTATTATATT [XGTACX_site4212] | 11.5 ± 0.81 |
| TAGAAGCATTGACACACACACATACATACACATACA [CACACA_site6802] | 10.2 ± 0.26 |
| TATTTATACTAATATGCATGTAATCGAAATACAGCT [TGCATGCA_site457] | 9.685 ± 0.078 |
| TACCTAATATGTTATACACACATTAGAAGTACATAT [CACACA_site5375] | 11.6 ± 1.1 |
| GATAACAATATGTGTACACATTTATATCTCCACATA [CACACA_site5442] | 11.7 ± 0.83 |
| ATATACATAATCTTCTTGCACTTTTTTTTTTTTTTT [GTGCAC_site9410] | 10.3 ± 0.22 |
| TAAAAGAAATAATATACACACATATATAAAAATAAA [CACACA_site1329] | 9.87 ± 0.085 |
| CAAACCTATATACAAACATGCAATCCACATATTGGT [TGCATGCA_site756] | 9.99 ± 0.13 |
| AATTAATGGGTACATACACACATATATACATACATA [CACACA_site742] | 11.4 ± 1 |
| ATATATATATAGTACGCACACATAGTTGTACATTAA [CACACA_site2787] | 12 ± 1.3 |
| TTTTTTAAATTTTGAATTATAACTACATTAAAGAAA [GTGCAC_negctrl_site279] | 9.8 ± 0.33 |
| TTATATATTTTTAGGTGTACTTTTTTTTTTTTTTTT [XGTACX_site8164] | 11.7 ± 0.91 |
| AAAAAAAAAAAAATACGTACACAAAAAATTGCAAAG [XGTACX_site5663] | 11.6 ± 0.81 |
| ATATATGTATATTTATGTACGTATTCCTGTATAGTC [XGTACX_site5763] | 11.5 ± 0.85 |
| CATACACCCATACATACACACATACATATATATATA [CACACA_site8591] | 10.2 ± 0.11 |
| AAAAAAAAAAGACACACACACACACGGAGATATATA [CACACA_site6216] | 10.1 ± 0.22 |

| Sequence | gcPBM binding intensity (ln) |
| --- | --- |
| CATATGCGTCTTGCCTTGCACACTTTTATGAAAAAA [CACACA_site2055] | 10.4 ± 0.26 |
| TGTTGTATTTTTACAACACACATTTAATCCATTTAA [CACACA_site1507] | 10 ± 0.27 |
| ATTTATATATAATATACACACATATAATCCACATAT [CACACA_site699] | 10.15 ± 0.035 |
| ACATATAAATTGTGTACACATATATATATATTTTTT [CACACA_site5946] | 11.8 ± 1 |
| AAAAAAAATGAAAGGTGTACACATACAAACATAGAA [XGTACX_site3517] | 11.7 ± 0.88 |
| TTTTAATTTTGTTGTTGTACAAATAACATGTGAGGG [XGTACX_site4401] | 11.2 ± 0.83 |
| TTTTATACATAAATATGTACGTATATATAATGAATT [XGTACX_site1337] | 11.3 ± 0.73 |
| TATATATATATATATTGTACATATATTATTATATAT [XGTACX_site7447] | 10.9 ± 0.53 |
| TTTAATAATTATTAAAGTACAAAATAAATATTGAAT [XGTACX_site7538] | 11 ± 0.62 |
| CTTTTTTTTTAAAAATGTACACATTTTTGAAAATAC [XGTACX_site3127] | 11.4 ± 0.84 |
| TCCTTAAAATATGGTTGTACGTACATCCTAGGTGTT [XGTACX_site7068] | 11.7 ± 0.97 |
| AATTTATTTTTTTAATGTACATATGGTATAAATATA [XGTACX_site8012] | 11.3 ± 0.79 |
| TAAAAATAGTATACAACACACGAGGGAAAATAAAGT [CACACA_site3837] | 10.34 ± 0.099 |
| AATATAAAAAAAAAATGTACATATTATATATATATA [XGTACX_site5113] | 11.1 ± 0.72 |
| ATTGTTTTTTTTTCTTTGTGGAATGAATGAATATAT [XGTACX_negctrl_site603] | 10 ± 0.19 |
| TATATATATATAAGAAGTACAGAAAATTAGAAAAAA [XGTACX_site8773] | 11.7 ± 1.1 |
| ATTTTTTTACTGCAACCATATTTTTCCCTTTTATTC [CACACA_negctrl_site1282] | 10.12 ± 0.085 |
| TTTTTTTTTTTTTTTGCATGCAGGTTTTTACCCCTT [TGCATGCA_site381] | 9.84 ± 0.51 |
| CAAAAAGGAATGTATGCACACAATTGATTTTAACTC [CACACA_site1468] | 10 ± 0.13 |
| ATAATTAAATAAAAAAGTACACATACATCATAATGC [XGTACX_site7656] | 11.5 ± 0.87 |
| TATATATATATATGGGGTACAAATGGTCAGTATTAT [XGTACX_site1223] | 11.7 ± 0.97 |
| TTATTAAAACAAAATGTACACACATATAATTTAATG [CACACA_site8193] | 11.3 ± 0.73 |
| TACTTTTCATCTTCTTAACACACAAAAAAAAAAAAA [CACACA_site9290] | 10.1 ± 0.52 |

| Sequence | gcPBM binding intensity (ln) |
| --- | --- |
| TTTTTTTTTTCTTTTTTTTATTATATTAACGGAATT [GTGCAC_negctrl_site104] | 9.82 ± 0.17 |
| AATATGACGTAGTGGTGTACACACATGGTACCTTTA [XGTACX_site3147] | 11.7 ± 0.83 |
| TTAAATGAAAAAATATGTACGTATAATAAGAAATAT [XGTACX_site6619] | 11.6 ± 0.87 |
| TAAAAATAAAGAAAATGTACATAAATAATAATACAT [XGTACX_site2278] | 11.2 ± 0.69 |
| AAAAAAAAAAAAAGTACACACATACAGATAAATATA [CACACA_site5067] | 11.6 ± 1 |
| GTATTATCTGCTTTTTGTACACATATATTTAAAAAA [XGTACX_site7603] | 11.4 ± 0.95 |
| TTTTTTGCTAAGTGTACACAAATGTTTATTAATTTA [CACACA_site5859] | 11.7 ± 1 |
| AAAACAAATGAGTACACACACATAAAAATTGAAAAT [CACACA_site199] | 11.5 ± 0.9 |
| AATTAAAAAAAATACACACACACATACACATATATA [CACACA_site3298] | 10.2 ± 0.22 |
| TTTTAATGTACCAGTGTGCACCTTGCGTACATATTA [GTGCAC_site9957] | 11.6 ± 0.97 |
| AATAATTTCCAAAAATGTACATATATTTACATATAT [XGTACX_site1790] | 10.9 ± 0.52 |
| CATATTAATATTATGGGTACATATAAATTTACATTC [XGTACX_site687] | 11.4 ± 0.83 |
| CATATTCCCCCCCACACACACACACGCATACATACC [CACACA_site7148] | 11.8 ± 0.6 |
| AACGTGTATTTATATTGTACACATTCATACATCAAA [XGTACX_site3644] | 11.4 ± 0.95 |
| TTATACATAAATTTTGTACACACAAAAAAAAAAAAG [CACACA_site8374] | 11.2 ± 0.87 |
| GTATATATGTATATGTGTACATATATTTTATAATAT [XGTACX_site5703] | 11.3 ± 0.79 |
| ATATATATATACATATGTACATATAAAATAATTTTG [XGTACX_site3731] | 11.1 ± 0.74 |
| TAAACATTCTTATATAGTACCCATATTAAAATATAC [XGTACX_site8014] | 10.8 ± 0.58 |
| TTTATATGTATTAAGTGTACACATATAATGTATTTT [XGTACX_site16] | 11.5 ± 0.83 |
| TTTATTTTTCATTGGGGTACACAAGTTTATTTTTGA [XGTACX_site4262] | 11.7 ± 0.86 |
| AAAAAAATAAAACACATACATATATGTATATATATA [GTGCAC_negctrl_site390] | 9.77 ± 0.2 |
